Compound activity as filed in PubChem BioAssay.
FMDV FLuc = antivirals against foot and mouth disease virus. FMDV antiviral cell assay, firefly luciferase signal. Potency, µM (doses to about 57.5 µM), usual class: inhibitors. 0.23% of 120,000 active. AID 1745856; note: nearly all actives have a fitted effect of over 60% in size
FMDV Renilla = FMDV antiviral activity by Renilla signal; FMDV replicon cells, Renilla luciferase signal; Potency, µM (highest dose often 57.5 µM), usual class: inhibitors; 0.32% of 120,000 active; AID 1745857; note: nearly all actives have a fitted effect of over 55% in size
A number is an active result; [ ] = remark or other dose. Hits are enriched below; roughly 0.4% of the tested compounds scored in any of these assays. Calls come from the whole dose curve.

`COCCOc1cc2c(cc1C=O)OCO2` gave FMDV FLuc inactive and FMDV Renilla inactive.
`CCCCS(=O)(=O)c1oc(-c2ccc(F)cc2)nc1S(=O)(=O)c1ccccc1` gave FMDV FLuc 28.2µM and FMDV Renilla inactive.
Screening Cc1nnsc1C(=O)Nc1ccc(S(=O)(=O)N2CCCCC2)cc1 returned FMDV FLuc inactive and FMDV Renilla inactive.
Cc1nc(N2CCN(C)CC2)c(C#N)c2c1CCCC2 was read as FMDV FLuc inactive and FMDV Renilla inactive.
For CN(CC(=O)Nc1ccc(Cl)cc1)Cc1nc2cc(Cl)ccc2c(=O)[nH]1 the results were FMDV FLuc inactive and FMDV Renilla inactive.
`Cc1ccc(CNS(=O)(=O)c2ccc(-c3cnc(C4CC4)o3)cc2)cc1` gave FMDV FLuc inactive and FMDV Renilla inactive.
`CCN(CC)c1cc(C)nc(Nc2ccc(NC(=O)CCCc3ccccc3)cc2)n1` gave FMDV FLuc inconclusive and FMDV Renilla 32µM.
`Cc1cc(C(=O)Nc2c(C)nn(Cc3ccc(F)cc3)c2C)no1` gave FMDV FLuc inactive and FMDV Renilla inactive.
Screening Cn1c(=O)c2c(nc(NCCc3ccc(F)cc3)n2Cc2ccc(F)cc2)n(C)c1=O returned FMDV FLuc inactive and FMDV Renilla inactive.
Screening C=CCNc1nc2c(c(=O)n(C)c(=O)n2C)n1Cc1ccccc1Cl returned FMDV FLuc inactive and FMDV Renilla inactive.
`COc1cc(C(=O)NCC2(c3ccccc3)CCC2)cc(OC)c1OCC(N)=O` gave FMDV FLuc inactive and FMDV Renilla inactive.
For COc1ccc2oc(=O)c(C(=O)N3CCN(c4cc(C)ccc4C)CC3)cc2c1 the results were FMDV FLuc inactive and FMDV Renilla inactive.
Cc1cc(C)c(NC(=O)Cn2nnc(C(=O)NCc3cccs3)c2N)c(C)c1 was read as FMDV FLuc 35µM and FMDV Renilla inactive.
`CC(CCc1ccccc1)NCCNC(=O)c1ccccc1` (stereo not given) gave FMDV FLuc inactive and FMDV Renilla inactive.
Screening Cc1ccccc1NC(=O)Cn1nnc(C(=O)NCc2cccs2)c1N returned FMDV FLuc inactive and FMDV Renilla inactive.
Screening CS(=O)(=O)N1CCN(C(C(=O)O)c2c[nH]c3cc(Cl)ccc23)CC1 (stereo not given) returned FMDV FLuc inactive and FMDV Renilla inactive.
For O=C1CC(c2ccccc2O)Cc2nc(N3CCN(c4ccccc4F)CC3)ncc21 (stereo not given) the results were FMDV FLuc inconclusive and FMDV Renilla 11µM.
O=C(c1ccc(N2CCCN(Cc3ccccc3)C2=O)cc1)N1CCN(c2ccccc2)CC1 was read as FMDV FLuc inconclusive and FMDV Renilla inactive.
For Cc1csc2nc(-c3cccc(NC(=O)c4cccc(F)c4)c3)cn12 the results were FMDV FLuc inactive and FMDV Renilla 12.6µM.
For CC(C)NC(=O)c1cccc2c1CCCN2Cc1nc(-c2cccc(Cl)c2)no1 the results were FMDV FLuc inconclusive and FMDV Renilla 25.1µM.
Screening Cn1c(SCc2nc(-c3ccc(C(F)(F)F)cc3)no2)nc2ccsc2c1=O returned FMDV FLuc 22.4µM and FMDV Renilla 17.8µM.
Screening COC(=O)C1=CN(Cc2ccco2)C=C(C(=O)OC)C1c1ccccc1 returned FMDV FLuc inactive and FMDV Renilla inactive.
CCOCCCNc1ncnc2onc(C)c12 was read as FMDV FLuc inactive and FMDV Renilla inactive.
Screening CC(=O)OC1CC2(O)[C@@H]3CCC4CC(OC5CC(O)C(OC6CC(O)C(OC7CC(O)C(O)C(C)O7)C(C)O6)C(C)O5)CCC4(C)[C@H]3CCC2(C)C1C1=CC(=O)OC1 (stereo not given in full) returned FMDV FLuc 0.631µM and FMDV Renilla inconclusive.
`COc1ccc(C(=O)Nc2nc(-c3nnn(-c4ccc(F)cc4F)c3C)ns2)cc1` gave FMDV FLuc inactive and FMDV Renilla inactive.
CCCCCCCOc1ccc(/C=C(\C#N)C(=O)c2ccccc2)cc1 was read as FMDV FLuc inactive and FMDV Renilla inactive.
O=S1(=O)C=CC2ON=C(c3c(Cl)cccc3Cl)C21 (stereo not given) was read as FMDV FLuc inconclusive and FMDV Renilla 32µM.
CCS(=O)(=O)c1ncc(Cl)c(C(=O)N(Cc2ccccc2)C2CCS(=O)(=O)C2)n1 (stereo not given) was read as FMDV FLuc inconclusive and FMDV Renilla 25.1µM.
CCCNC(=O)C1CCN(c2ncnc3onc(-c4ccc(C)cc4)c23)CC1 was read as FMDV FLuc inactive and FMDV Renilla inactive.
CNC(C)c1ccc2ccccc2c1 (stereo not given) was read as FMDV FLuc inactive and FMDV Renilla inactive.
Screening CCOC(=O)NC(C(=O)NCc1cccc(OC)c1)C(C)C (stereo not given) returned FMDV FLuc inactive and FMDV Renilla inactive.
For Cc1cccc(CN2CCCN(c3cccc(C(=O)N4CCN(c5ccccc5)CC4)c3)C2=O)c1 the results were FMDV FLuc inconclusive and FMDV Renilla 10µM.
For C#CCOc1ccc(C(=O)Nc2cccc3ccccc23)cc1 the results were FMDV FLuc inactive and FMDV Renilla inactive.
For Cc1nc2cc(NC(=O)c3cccc(Cl)c3)ccc2o1 the results were FMDV FLuc inactive and FMDV Renilla inactive.
Screening CCC1CN(C(=O)N2CCC(C(=O)N3CCN(c4cc(C)ccc4C)CC3)CC2)c2ccccc2O1 (stereo not given) returned FMDV FLuc 20µM and FMDV Renilla inconclusive.
`Cc1ccccc1OCC(=O)Nc1ccc2nc(SCCOc3ccccc3)sc2c1` gave FMDV FLuc inactive and FMDV Renilla inactive.
`CCOc1ccc2c(=O)c(-c3ccc(OC)c(OC)c3)c(C)oc2c1` gave FMDV FLuc inactive and FMDV Renilla inactive.
CCN(CC)c1nc2ccccc2nc1C(=O)Nc1ccc(C(=O)OC)cc1 was read as FMDV FLuc inactive and FMDV Renilla inactive.
CN(C)c1ccc(NC(=O)C(c2ccccc2)c2ccccc2)cc1 was read as FMDV FLuc inactive and FMDV Renilla inactive.
`CC(=O)OC1CC(OC2C(O)CC(OC3C(O)CC(OC4CC(O)C5(C)C(CC[C@@H]6[C@@H]5CCC5(C)C(C7=CC(=O)OC7)CCC65O)C4)OC3C)OC2C)OC(C)C1O` (stereo not given in full) gave FMDV FLuc 0.562µM and FMDV Renilla 0.891µM.
Screening O=C(N/N=C/c1ccccc1)C1CC1 returned FMDV FLuc inactive and FMDV Renilla inactive.
`COc1ccc(-c2c(C(F)(F)F)oc3cc(OS(C)(=O)=O)ccc3c2=O)cc1OC` gave FMDV FLuc 3.5µM and FMDV Renilla inconclusive.
For CCC(C(=O)Nc1sc2c(c1C#N)CCCC2)n1cnc2c1c(=O)n(C)c(=O)n2C (stereo not given) the results were FMDV FLuc inactive and FMDV Renilla inactive.
